Source: PubChem BioAssay (NCATS)
Values joined by “and” are separate entries in the source; they are usually repeats but may differ in a detail not shown here. Identical values can stand only once. Inconclusive results are not listed. Active and inactive are the calls of the source. Unless noted, the call rests on the fitted dose curve; in most records, active means well fitted curve in the direction sought with a large enough effect; inconclusive means small, poorly fitted or top-dose-only effect, or another doubt; inactive means no such curve, though single readings can be large; an effect the other way counts as inactive or inconclusive.

Tests used:
[1] = biological target: Cellular tumor antigen p53 (Homo sapiens) (UniProt P04637); experiment: Primary qHTS for small molecule compounds that upregulate eGFP-tagged delta133p53alpha (in N-terminal) cells. (AID 2060322); details: NCI-H358 eGFP-delta133p53alpha fluorescence, 24 h; activation: active compounds read high; further: nearly all actives have a fitted effect of over 75% in size; further: potency means the concentration at half of the fitted maximal effect;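 on activation: cells pre-induced with doxycycline then dosed without doxycycline; series mostly up to about 56 µM; 0% = DMSO vehicle and 100% = reference activator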
Sequence of Cellular tumor antigen p53 (Homo sapiens) (P04637 whole entry, looked up, the tested form may be a part): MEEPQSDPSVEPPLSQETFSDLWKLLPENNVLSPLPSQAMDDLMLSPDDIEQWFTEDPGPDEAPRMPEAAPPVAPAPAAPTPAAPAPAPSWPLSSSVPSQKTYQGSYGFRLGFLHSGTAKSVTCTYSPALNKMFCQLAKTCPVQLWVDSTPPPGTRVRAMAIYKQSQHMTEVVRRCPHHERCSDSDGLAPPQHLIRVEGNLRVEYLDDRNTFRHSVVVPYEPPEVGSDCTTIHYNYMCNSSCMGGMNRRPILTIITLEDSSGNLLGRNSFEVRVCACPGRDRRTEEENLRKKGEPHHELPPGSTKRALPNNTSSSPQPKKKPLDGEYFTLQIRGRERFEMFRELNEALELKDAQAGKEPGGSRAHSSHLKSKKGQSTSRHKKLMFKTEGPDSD
Procedure, shortened: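 NCI-H358 cells pre-induced 24 h with 10 ng/ml doxycycline for eGFP-delta133p53alpha, plated dox-free and exposed 24 h at 37C to titrated compounds. Fixed, Hoechst-stained; gated GFP peak intensity by laser scanning cytometry, normalized to DMSO (0%) and 57.5 uM 5-azacytidine (100%).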

[2] = biological target: Cellular tumor antigen p53 (Homo sapiens) (UniProt P04637); experiment: Primary qHTS for small molecule compounds that upregulate eGFP-tagged delta133p53alpha (in C-terminal) cells. (AID 2060324); further: potency means the concentration at half of the fitted maximal effect
Procedure, shortened: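 Doxycycline (100 ng/ml, 24 h) first induced the eGFP fusion in NCI-H358 C-terminal-tag cells. Washed-out cells then received titrated compounds for 24 h at 37 °C before paraformaldehyde fixation, Hoechst staining and cytometric GFP quantification.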

[3] = biological target: Aldehyde dehydrogenase, mitochondrial (Homo sapiens) (UniProt P05091); experiment: qHTS for Inhibitors of the Aldehyde Dehydrogenase Family (ALDH2) Validation screens (AID 2061302; active means well fitted inhibition curve with a large enough effect; title and protocol of this record describe different tests;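 further: plate controls were DMSO vehicle for no effect and maximal DPI positive control response for full effect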)
[4] = biological target: Aldehyde dehydrogenase, mitochondrial (Homo sapiens) (UniProt P05091); experiment: qHTS for Inhibitors of the Aldehyde Dehydrogenase Family (ALDH2) Primary screen (AID 2061308);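 further: plate controls were vehicle for no effect and reference inhibitor for full effect; nearly all actives have a fitted effect of over 55% in size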
[5] = biological target: Retinaldehyde dehydrogenase 3 (Homo sapiens) (UniProt P47895); experiment: qHTS for Inhibitors of the Aldehyde Dehydrogenase Family (ALDH1A3) Validation screen (AID 2061312); further: on the % scale 0 is the no-effect control and ±100 the full control effect; nearly all actives have a fitted effect of over 45% in size
[6] = biological target: Retinaldehyde dehydrogenase 3 (Homo sapiens) (UniProt P47895); experiment: qHTS for Inhibitors of the Aldehyde Dehydrogenase Family (ALDH1A3) Primary screen (AID 2061315);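 further: plate controls were DMSO vehicle for no effect and reference inhibitor for full effect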
[7] = BET inhibitor-based combinations targeting novel dependencies in MECOM-rearranged (r) AML: HNT-34 cell line (AID 2202234); further: nearly all actives have a fitted effect of over 35% in size; further: potency means the concentration at half of the fitted maximal effect
Procedure, shortened: (§1)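 Normalized to DMSO and empty-well controls, the luminescence data from CellTiter-Glo after 48 hr drug exposure were fitted across 11 concentrations. Reported metrics are area under the dose-response curve and its Z-transformed form.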

[8] = BET inhibitor-based combinations targeting novel dependencies in MECOM-rearranged (r) AML: AML-191 cell line (AID 2202236; further: nearly all actives have a fitted effect of over 35% in size; further: potency means the concentration at half of the fitted maximal effect)
Procedure, shortened: (§2)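 Here, 11-point titrations of each agent were applied to 500 seeded cells and incubated 48 hr; CellTiter-Glo signal, scaled against DMSO and empty wells, was integrated as AUC, then Z-scored within the individual line.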

[9] = BET inhibitor-based combinations targeting novel dependencies in MECOM-rearranged (r) AML: AML-194 cell line (AID 2202237; further: nearly all actives have a fitted effect of over 40% in size; further: potency means the concentration at half of the fitted maximal effect)
Procedure, shortened: as §2

[10] = BET inhibitor-based combinations targeting novel dependencies in MECOM-rearranged (r) AML: SET-2 cell line (AID 2202231); details: SET-2 AML cells viability, CellTiter-Glo luminescence, 48 h; viability: active compounds read low, concentration not given here; further: nearly all actives have a fitted effect of over 35% in size; further: potency means the concentration at half of the fitted maximal effect;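 on viability: plate controls were DMSO treated cells for no effect and wells without cells for full effect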
Procedure, shortened: as §2

[11] = BET inhibitor-based combinations targeting novel dependencies in MECOM-rearranged (r) AML: OCI-AML3 cell line (AID 2202232); details: Potency: OCI-AML3 viability; further: nearly all actives have a fitted effect of over 35% in size; further: potency means the concentration at half of the fitted maximal effect
Procedure, shortened: as §2

[12] = BET inhibitor-based combinations targeting novel dependencies in MECOM-rearranged (r) AML: MV-4-11 cell line (AID 2202233); further: nearly all actives have a fitted effect of over 45% in size; further: potency means the concentration at half of the fitted maximal effect
Procedure, shortened: as §1

[13] = BET inhibitor-based combinations targeting novel dependencies in MECOM-rearranged (r) AML: UCSD-AML1 cell line (AID 2202235); further: nearly all actives have a fitted effect of over 40% in size; further: potency means the concentration at half of the fitted maximal effect
Procedure, shortened: as §1

CCN1CCC[C@H]1CNC(=O)c1cc(S(N)(=O)=O)ccc1OC
inactive: activation [1] -14.2% and 19% and 1.55% | Potency [2] | Potency [3] | Potency [4] | Potency [5] | Potency [6]

Nn1nnc2ccccc21
inactive: activation [1] 15.1% | Potency [2] | Potency [3] | Potency [5]

CCCCCN(CCCCC)C(=O)C(CCC(=O)O)NC(=O)c1ccc(Cl)c(Cl)c1 (stereo unspecified)
inactive: activation [1] 13% and -3% | Potency [2] | Potency [3] | Potency [5]

O=C(O)CCc1ccc(NCc2cccc(Oc3ccccc3)c2)cc1
inactive: activation [1] -48.8% and -14.3% and -8.5% | Potency [2] | Potency [3] | Potency [4] | Potency [5] | Potency [6] | Potency [7] | Potency [8] | Potency [9]

C=C1C[C@@]23CC[C@H]4[C@@](C)(CCC[C@@]4(C)C(=O)O)[C@@H]2CC[C@]1(O)C3
inactive: activation [1] 9.04% | Potency [2] | Potency [3] | Potency [5]

O=[N+]([O-])c1ccc(-c2nc(-c3ccc(F)cc3)c(-c3ccncc3)[nH]2)cc1
inactive: activation [1] 47.4% | Potency [2] | Potency [3] | Potency [4] | Potency [5] | Potency [6] | viability [10] 106% | Potency [11] | Potency [7] | Potency [13] | Potency [8] | Potency [9]
active: Potency [12] 16.6 µM

COC(=O)[C@@H]1[C@H]2C[C@H]3c4[nH]c5ccccc5c4CCN3C[C@@H]2CC[C@@H]1O
inactive: activation [1] -9.53% and 22.3% | Potency [2] | Potency [3] | Potency [4] | Potency [6] | viability [10] 106% | Potency [7] | Potency [8]

COC(=O)C1=CO[C@@H](O)[C@@H]2C(CO)=CC[C@H]12
inactive: activation [1] 8.04% | Potency [2] | Potency [3] | Potency [4] | Potency [5] | Potency [6]

O=C(Nc1ccc2c(c1)CCN(Cc1ncn[nH]1)C2)c1ccccc1-c1ccc(C(F)(F)F)cc1
active: Potency [12] 14.8 µM
inactive: activation [1] -9.63% and 4.33% | Potency [2] | Potency [3] | Potency [4] | Potency [5] | Potency [6] | Potency [7] | Potency [13] | Potency [8] | Potency [9]

CCCCc1ncc(/C=C(\Cc2cccs2)C(=O)O)n1Cc1ccc(C(=O)O)cc1
inactive: activation [1] -19.8% and -8.36% and -2.86% | Potency [2] | Potency [3] | Potency [4] | Potency [6]

CCN(CC)CCCC(C)Nc1c2ccc(Cl)cc2nc2ccc(OC)cc12 (stereo unspecified)
active: Potency [1] 12.3 µM and 11.7 µM | Potency [2] 26.9 µM | Potency [10] 7.42 µM | Potency [11] 7.42 µM | Potency [12] 2.95 µM | Potency [7] 7.42 µM | Potency [13] 4.68 µM | Potency [9] 7.42 µM
inactive: Potency [3] | Potency [4] | Potency [6]

O=S(=O)(c1cccc2c(Cl)cccc12)N1CCCNCC1
inactive: activation [1] -18.2% | Potency [2] | Potency [3] | Potency [5]

CN(C)C(=O)[C@H](O)[C@H](Cc1ccccc1)NC(=O)c1cc2cc(Cl)ccc2[nH]1
inactive: activation [1] -2.47% and -33.3% and 7.64% | Potency [2] | Potency [3] | Potency [4] | Potency [5] | Potency [6] | viability [10] 95.3% | Potency [13] | Potency [8] | Potency [9]

Cc1nn(-c2ccccc2)c(C)c1/C=N/N1CCN(Cc2ccccc2)CC1
inactive: activation [1] -13.7% and -4.24% | Potency [2] | Potency [3] | Potency [4] | Potency [5] | Potency [6]

COc1ccccc1N1CCN(CCN(C(=O)C2CCCCC2)c2ccccn2)CC1
inactive: activation [1] -36.9% and -0.333% and -10.7% | Potency [2] | Potency [3] | Potency [4] | Potency [5] | Potency [6] | Potency [11] | Potency [13] | Potency [8] | Potency [9]

CCN1CCC[C@H]1CNC(=O)c1c(O)c(Cl)cc(Cl)c1OC
inactive: activation [1] -10% and -6.2% | Potency [2] | Potency [3] | Potency [5]

NS(=O)(=O)c1ccc(-n2nc(C(F)(F)F)cc2-c2ccc(Cl)cc2)cc1
inactive: activation [1] -38.9% and -11.9% | Potency [2] | Potency [3] | Potency [4] | Potency [5] | Potency [6]

O=[N+]([O-])c1ccc(CNc2nc(NCc3cccc(C(F)(F)F)c3)nc3nc[nH]c23)cc1
inactive: activation [1] -48.1% and 15.7% | Potency [2] | Potency [3] | Potency [4] | Potency [5] | Potency [6]

N[C@H](C(=O)O)c1cc(O)cc(O)c1
inactive: activation [1] -2.9% | Potency [2] | Potency [3] | Potency [5]

CN(C)CCC(c1ccccc1)c1ccccn1 (stereo unspecified)
inactive: activation [1] -2.82% and -9.55% and -25.6% | Potency [2] | Potency [3] | Potency [4] | Potency [5] | Potency [6]

COC(=O)[C@H](NC(=O)c1cc(-c2ccccc2)nc2ccccc12)c1ccccc1
inactive: activation [1] 6.75% | Potency [2] | Potency [3] | Potency [5]

CCN1CCCC1CNC(=O)c1cc(S(N)(=O)=O)ccc1OC (stereo unspecified)
inactive: activation [1] 8% and -7.28% | Potency [2] | Potency [3] | Potency [5]

CN(C)CCCC1(c2ccc(F)cc2)OCc2cc(C#N)ccc21 (stereo unspecified)
inactive: activation [1] 2.08% and 5.36% and -45.1% | Potency [2] | Potency [3] | Potency [4] | Potency [5] | Potency [6]

Clc1ccc2c(c1)N=C(N1CCNCC1)c1ccccc1N2
inactive: activation [1] 11.7% and 30.8% | Potency [2] | Potency [3] | Potency [4] | Potency [5] | Potency [6]

CC1(C)C(=O)N(CCN2CCC(C(=O)c3ccc(F)cc3)CC2)c2ccccc21
inactive: activation [1] -67.7% and -2.62% | Potency [2] | Potency [3] | Potency [5]

CCCCC[C@H](CC(=O)NO)C(=O)N[C@H](C(=O)N1CCC[C@H]1CO)C(C)C
inactive: activation [1] -6.85% | Potency [2] | Potency [3] | Potency [5]

O=C1NC(=O)/C(=C/c2ccc3c(c2)OC(F)(F)O3)S1
inactive: activation [1] -0.772% and -0.477% | Potency [2] | Potency [3] | Potency [4] | Potency [6]

c1cnc2cc3c(cc2n1)C1CNCC3C1
inactive: activation [1] -5.72% and -13.8% | Potency [2] | Potency [3] | Potency [4] | Potency [5] | Potency [6] | viability [10] 106% | Potency [11] | Potency [12] | Potency [7] | Potency [13] | Potency [9]

CCN(c1nc(N)c(C(=O)N=C(N)N)nc1Cl)C(C)C
inactive: activation [1] -41.7% | Potency [2] | Potency [3] | Potency [5]

CC(C)(C(=O)O)c1ccc(C(O)CCCN2CCC(C(O)(c3ccccc3)c3ccccc3)CC2)cc1 (stereo unspecified)
inactive: activation [1] 1.67% and -7.64% and -17.3% | Potency [2] | Potency [3] | Potency [4] | Potency [5] | Potency [6]

CCc1cncnc1N1CCN(Cc2nc3ccc(C(F)(F)F)cc3[nH]2)CC1
active: Potency [10] 14.8 µM | Potency [11] 11.8 µM | Potency [12] 18.6 µM | Potency [8] 13.2 µM
inactive: activation [1] -18% and -36.7% and 26.8% | Potency [2] | Potency [3] | Potency [4] | Potency [5] | Potency [6] | Potency [13]

CC(=O)CCCCn1c(=O)c2c(ncn2C)n(C)c1=O
inactive: activation [1] -15.1% and -0.333% and -11.4% | Potency [2] | Potency [3] | Potency [4] | Potency [5] | Potency [6]

O=C(O)CCC(=O)N1CCCC1C(=O)O (stereo unspecified)
inactive: activation [1] 8.81% | Potency [2] | Potency [3] | Potency [5]

O=C(CCCN1CCC(O)(c2ccc(Cl)cc2)CC1)c1ccc(F)cc1
inactive: activation [1] 37.6% and -8.4% | Potency [2] | Potency [3] | Potency [5]

CCCCCCCCCCCCCCC[C@H](O)[C@H](N)CO
inactive: activation [1] 14.1% | Potency [2] | Potency [3] | Potency [5]
